Assay results: PubChem BioAssay
The source made the active and inactive calls. Unless noted, how the calls were made is not given here.

Assays:
[1] = test system: Wnt5a (protein binding on small-molecule microarray); test: small molecules binding Wnt5a protein – biophysical, small-molecule microarray, 635/667 nm fluorescence, primary screen (AID 1142); settings: 635 nm fluorescence, higher = more signal;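 further: fluorescence read at 667 nm with signal to noise per printed feature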
[2] = ATP-based viability of Huh7 replicon cells – cell-based, CellTiter-Glo luminescence, basal, 48 h, cytotoxicity control for HCV replication inhibitor project, primary screen (AID 1143); settings: higher = more signal, called active from +8 up or from −8 down;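 further: Huh7 hepatoma cells carrying a hepatitis C replication reporter with no stimulus; test concentration not given here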
[3] = Pseudomonas biofilm growth suppression – PAO1 strain, BacTiter-Glo luminescence, LB-PBS, primary screen (AID 1144); settings: P. aeruginosa PAO1 biofilm, 12 h, higher = more signal
[4] = basal CRE-LacZ reporter activity in PC12 – cell-based, unstimulated, primary screen (AID 1145); settings: no forskolin, luminescence, 4.5 h, higher = more signal, called active from +8 up or from −8 down
[5] = forskolin-driven CRE-LacZ activity in PC12 – cell-based, CRE-LacZ reporter, forskolin-stimulated, primary screen (AID 1146); settings: luminescence, 4.5 h, higher = more signal, called active from +8 up or from −8 down;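 further: PC12 cells with 6xCRE LacZ reporter stimulated by forskolin 10 µM; beta-galactosidase reporter signal reflecting CREB driven transcription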
[6] = target: Streptavidin (Streptomyces avidinii) (UniProt P22629); test: compounds binding control protein streptavidin – biophysical, small-molecule microarray, 635/667 nm fluorescence, artefact control for SMM compound annotation, primary screen (AID 1147); settings: higher = more signal;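 further: signal reflects streptavidin binding to arrayed compounds as a control protein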
[7] = probe aInhba binding on compound microarray – biochemical, small-molecule microarray, 635/667 nm fluorescence, primary screen (AID 1148); settings: higher = more signal;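 further: score merges 667nm spot fluorescence with signal-to-noise for antibody binding to printed compounds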
[8] = target: Torsin-1A (Homo sapiens) (UniProt O14656); test: TOR1A wild-type binding on microarray – cell lysate, small-molecule microarray, lysate, 635/667 nm, primary screen (AID 1149); settings: COS7 hTOR1A-WT lysate, 635 nm fluorescence, higher = more signal
[9] = target: Torsin-1A (Homo sapiens) (UniProt O14656); test: torsin A mutant lysate binding on microarrays – cell lysate, small-molecule microarray, COS7 lysate, 635/667 nm fluorescence, primary screen (AID 1150); settings: COS7 hTOR1A mutant lysate, 635 nm fluorescence, higher = more signal;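 further: score pools 667 nm emission and signal to noise measuring lysate protein binding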
[10] = test system: Sonic hedgehog protein (Shh); test: Sonic hedgehog microarray binding compounds – biochemical, small-molecule microarray, 635/667 nm fluorescence, primary screen (AID 1151); settings: 635 nm fluorescence, higher = more signal;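 further: Shh protein binding to compounds spotted on small-molecule microarray slides; score combines spot fluorescence intensity with signal-to-noise across triplicate slides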
[11] = optical density shifts of acrAB sulA E. coli – strain DRC41, OD650, 48 h, E. coli filamentation inducer project, primary screen (AID 1152); settings: higher = more signal, called active from +8 up or from −8 down;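 further: E. coli MC1000 strain DRC41 lacking acrAB efflux pump and sulA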
[12] = probe aLefty1 binding on compound microarray – biochemical, small-molecule microarray, 635/667 nm fluorescence, primary screen (AID 1153); settings: higher = more signal;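 further: score merges spot fluorescence with signal-to-noise ratio from the scanned slide images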
[13] = plasmodial surface anion channel blockers, osmotic lysis – cell-based, P. falciparum Indochina, OD700, 1 h, primary screen (AID 1154); settings: P. falciparum Indochina infected RBC osmotic lysis, higher = more signal, called active from +8 up or from −8 down
[14] = plasmodial surface anion channel blockers, osmotic lysis – cell-based, P. falciparum Indochina, OD700, 2 h, primary screen (AID 1155);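 further: lysis reports solute entry through the parasite surface anion channel PSAC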; settings: P. falciparum Indochina infected erythrocytes, higher = more signal, called active from +8 up or from −8 down
[15] = changes in parasitized red cell lysis, either direction – P. falciparum Indochina, OD700, 3 h, PSAC antagonist project, primary screen (AID 1156); settings: P. falciparum-infected erythrocytes, osmotic lysis, higher = more signal, called active from +8 up or from −8 down
[16] = plasmodial surface anion channel blockers, osmotic lysis – cell-based, P. falciparum Indochina, OD700, 18 h, primary screen (AID 1157); settings: P. falciparum Indochina infected erythrocytes, osmotic lysis OD700, 18 h; higher = more signal, called active from +8 up or from −8 down
[17] = S6 kinase pathway phospho-S6 level changes – cell-based, A549, cytoblot, luminescence, serum-stimulated, primary screen (AID 1158); settings: 5 h, higher = more signal;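 further: serum-stimulated A549 lung adenocarcinoma cells; signal is phosphorylated S6 detected by cytoblot immunostaining with HRP secondary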
[18] = target: NADPH oxidase 2 (Homo sapiens) (UniProt P04839); test: compounds shifting NOX2 Amplex Red fluorescence – cell-based, HEK293-NOX2, PMA-stimulated, NOX inhibitor project, primary screen (AID 1159); settings: 45 min, higher = more signal, called active from +8 up or from −8 down; further: test concentration not given here
[19] = target: NADPH oxidase 4 (Homo sapiens) (UniProt Q9NPH5); test: compounds shifting NOX4 Amplex Red fluorescence – cell-based, HEK293-NOX4, tetracycline-induced, NOX inhibitor project, primary screen (AID 1160); settings: HEK293-NOX4, Amplex Red H2O2 fluorescence, 45 min; higher = more signal, called active from +8 up or from −8 down
[20] = target: NADPH oxidase 5 (Homo sapiens) (UniProt Q96PH1); test: compounds shifting NOX5 Amplex Red fluorescence – cell-based, HEK293-NOX5, NOX inhibitor project, primary screen (AID 1161); settings: HEK293-NOX5, ionomycin, 45 min, higher = more signal
NADPH oxidase 5 (Homo sapiens), sequence (Q96PH1 whole entry, looked up): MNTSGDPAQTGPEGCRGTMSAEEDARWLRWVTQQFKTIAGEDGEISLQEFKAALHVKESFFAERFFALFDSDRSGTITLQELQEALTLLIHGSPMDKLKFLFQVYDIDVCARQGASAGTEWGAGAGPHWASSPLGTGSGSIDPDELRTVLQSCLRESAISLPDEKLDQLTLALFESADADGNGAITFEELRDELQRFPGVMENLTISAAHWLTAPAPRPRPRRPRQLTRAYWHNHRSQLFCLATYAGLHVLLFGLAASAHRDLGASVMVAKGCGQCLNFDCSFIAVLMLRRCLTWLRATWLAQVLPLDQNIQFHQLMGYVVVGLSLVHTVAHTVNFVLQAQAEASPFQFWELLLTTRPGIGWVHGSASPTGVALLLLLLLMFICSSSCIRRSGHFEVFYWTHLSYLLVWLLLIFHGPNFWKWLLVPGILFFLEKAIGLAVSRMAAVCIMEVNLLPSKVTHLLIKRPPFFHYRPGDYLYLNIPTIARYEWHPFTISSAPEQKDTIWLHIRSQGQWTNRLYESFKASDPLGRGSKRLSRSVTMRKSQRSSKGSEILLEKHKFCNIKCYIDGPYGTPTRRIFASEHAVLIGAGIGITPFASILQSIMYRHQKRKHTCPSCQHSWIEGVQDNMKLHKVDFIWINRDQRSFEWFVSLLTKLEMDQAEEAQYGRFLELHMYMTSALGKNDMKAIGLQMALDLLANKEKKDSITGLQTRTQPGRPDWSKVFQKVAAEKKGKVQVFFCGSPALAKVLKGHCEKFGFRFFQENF

NADPH oxidase 4 (Homo sapiens), sequence (Q9NPH5 whole entry, looked up): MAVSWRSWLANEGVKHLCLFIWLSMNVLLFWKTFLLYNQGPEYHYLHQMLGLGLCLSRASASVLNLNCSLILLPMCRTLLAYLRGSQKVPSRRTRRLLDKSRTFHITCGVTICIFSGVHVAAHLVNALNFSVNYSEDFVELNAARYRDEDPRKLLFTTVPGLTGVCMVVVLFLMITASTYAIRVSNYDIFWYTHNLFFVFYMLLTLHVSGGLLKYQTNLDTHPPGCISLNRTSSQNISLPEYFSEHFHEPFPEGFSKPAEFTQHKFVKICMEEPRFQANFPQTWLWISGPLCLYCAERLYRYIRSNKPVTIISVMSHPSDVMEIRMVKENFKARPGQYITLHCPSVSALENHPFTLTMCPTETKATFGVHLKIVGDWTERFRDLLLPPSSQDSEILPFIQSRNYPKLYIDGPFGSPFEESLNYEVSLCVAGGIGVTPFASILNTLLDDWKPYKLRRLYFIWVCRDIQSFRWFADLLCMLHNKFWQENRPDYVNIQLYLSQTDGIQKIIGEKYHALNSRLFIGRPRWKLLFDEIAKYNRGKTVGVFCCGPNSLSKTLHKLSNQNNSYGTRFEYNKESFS
Torsin-1A (Homo sapiens), sequence (O14656 whole entry, looked up): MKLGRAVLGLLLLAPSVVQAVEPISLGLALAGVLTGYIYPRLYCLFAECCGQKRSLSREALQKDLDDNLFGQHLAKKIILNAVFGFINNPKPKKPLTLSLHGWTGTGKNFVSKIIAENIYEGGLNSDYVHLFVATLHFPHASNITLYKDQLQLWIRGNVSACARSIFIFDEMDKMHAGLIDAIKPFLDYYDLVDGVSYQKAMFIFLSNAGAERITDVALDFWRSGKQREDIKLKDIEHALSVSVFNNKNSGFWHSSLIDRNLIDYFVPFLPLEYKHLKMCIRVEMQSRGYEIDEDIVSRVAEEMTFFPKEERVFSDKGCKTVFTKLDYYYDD
NADPH oxidase 2 (Homo sapiens), sequence (P04839 whole entry, looked up): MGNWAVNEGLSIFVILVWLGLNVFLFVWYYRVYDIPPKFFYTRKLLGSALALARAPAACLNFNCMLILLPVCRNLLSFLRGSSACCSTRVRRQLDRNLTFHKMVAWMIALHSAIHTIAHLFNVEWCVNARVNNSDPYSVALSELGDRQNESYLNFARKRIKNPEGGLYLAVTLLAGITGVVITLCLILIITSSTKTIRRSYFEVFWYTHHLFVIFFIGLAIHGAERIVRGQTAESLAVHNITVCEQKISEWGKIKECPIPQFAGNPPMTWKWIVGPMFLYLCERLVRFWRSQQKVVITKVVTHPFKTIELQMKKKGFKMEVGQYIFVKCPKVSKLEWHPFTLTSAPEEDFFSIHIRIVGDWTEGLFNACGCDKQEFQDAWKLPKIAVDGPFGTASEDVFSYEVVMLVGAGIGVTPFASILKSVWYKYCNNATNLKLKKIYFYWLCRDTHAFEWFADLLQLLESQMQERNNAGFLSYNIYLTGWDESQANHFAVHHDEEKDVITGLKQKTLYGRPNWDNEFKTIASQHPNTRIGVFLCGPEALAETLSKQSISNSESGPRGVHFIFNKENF
Streptavidin (Streptomyces avidinii), sequence (P22629 whole entry, looked up): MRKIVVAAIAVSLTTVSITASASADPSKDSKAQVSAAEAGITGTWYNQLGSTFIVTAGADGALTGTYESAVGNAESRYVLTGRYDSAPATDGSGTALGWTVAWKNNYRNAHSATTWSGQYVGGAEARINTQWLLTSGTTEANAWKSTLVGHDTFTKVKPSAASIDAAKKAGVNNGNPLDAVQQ

With `C[N+](C)(C)CCCCNC(=O)[C@H]1C[C@H]2C(=O)NCC(=O)N2[C@H]1c1cccc(OCCO)c1` the composite z-score [1] was 0.668, the z-score [2] was 0.148 (inactive) and the z-score [3] was -0.722 (inactive). The z-score [4] was 0.419 (inactive), the z-score [5] was -0.153 (inactive) and the composite z-score [6] was 0.0924. The composite z-score [7] was -0.0044, the composite z-score [8] was 1.21 and the composite z-score [9] was 0.961. For the same compound, the composite z-score [10] was 2.17, the z-score [11] was -0.184 (inactive) and the composite z-score [12] was 0.223. For the same compound, the z-score [13] was 2.81 (inactive), the z-score [14] was -0.0646 (inactive) and the z-score [15] was -2.28 (inactive). The z-score [16] was -0.0179 (inactive), the z-score [17] was 0.0455 and the z-score [18] was -1.21 (inactive). The z-score [19] was 0.0245 (inactive) and the z-score [20] was 0.259.

For `O=C1O[C@H](c2ccccc2)[C@H](c2ccccc2)N2[C@H]1[C@@H](C(=O)Nc1nc3ccccc3s1)[C@]1(C(=O)Nc3ccc(C#CC4(O)CCCCCC4)cc31)[C@H]2c1ccc(O)cc1`, the composite z-score [1] was 0.328, the z-score [2] was -0.859 (inactive) and the z-score [3] was -0.781 (inactive). The z-score [4] was 0.802 (inactive), the z-score [5] was 0.3 (inactive) and the composite z-score [6] was 1.34. It also gave a composite z-score [7] of 0.293, a composite z-score [8] of 0.417 and a composite z-score [9] of 0.164. For the same compound, the composite z-score [10] was 1.82, the z-score [11] was -1.07 (inactive) and the composite z-score [12] was 0.308. The z-score [13] was 0.797 (inactive), the z-score [14] was 1.57 (inactive) and the z-score [15] was 0.315 (inactive). For the same compound, the z-score [16] was 1.38 (inactive), the z-score [17] was -0.0907 and the z-score [18] was 1.03 (inactive). The z-score [19] was -0.14 (inactive) and the z-score [20] was 0.842.

In the case of `COC(=O)C1=CC(c2ccc(CO)cc2)=CC(c2cccs2)N(Cc2cccc(OC(F)(F)F)c2)C=C1C(=O)OC` (stereo not given), the composite z-score [1] is reported as 0.0365, the z-score [2] is reported as -3.08 (inactive) and the z-score [3] is reported as 0.714 (inactive). The z-score [4] was 0.0924 (inactive), the z-score [5] was -0.287 (inactive) and the composite z-score [6] was 2.29. For the same compound, the composite z-score [7] was 0.248, the composite z-score [8] was 0.947 and the composite z-score [9] was 0.76. For the same compound, the composite z-score [10] was 0.381, the z-score [11] was -1.66 (inactive) and the composite z-score [12] was 0.641. The z-score [13] was 10.9 (active), the z-score [14] was 1.87 (inactive) and the z-score [15] was 0.615 (inactive). For the same compound, the z-score [16] was 1.43 (inactive), the z-score [17] was -0.264 and the z-score [18] was -1.76 (inactive). The z-score [19] was -1.96 (inactive) and the z-score [20] was -2.87.

With `CN1C(=O)C2C=CC(C(O)C3CC=CCC3)N(Nc3ccccc3)C2C1=O` (stereo not given) the composite z-score [1] was 0.521, the z-score [2] was 0.758 (inactive) and the z-score [3] was -0.269 (inactive). The z-score [4] was -0.333 (inactive), the z-score [5] was 0.0874 (inactive) and the composite z-score [6] was 0.505. For the same compound, the composite z-score [7] was 0.208, the composite z-score [8] was 0.664 and the composite z-score [9] was 1.06. The composite z-score [10] was 1.57, the z-score [11] was -1.08 (inactive) and the composite z-score [12] was 0.346. The z-score [13] was 0.756 (inactive), the z-score [14] was 0.0735 (inactive) and the z-score [15] was -0.139 (inactive). The z-score [16] was 0.459 (inactive), the z-score [17] was -0.879 and the z-score [18] was -1.81 (inactive). For the same compound, the z-score [19] was -3.23 (inactive) and the z-score [20] was -3.05.
